In all, about 69,000 compounds went through this assay and about 8,600 (12%) showed an effect of 50% or more. For the sample, strong results were picked, then their nearest neighbours and some compounds at random.
These molecules were tested on Plasmodium berghei (assay: Screen against P. berghei liver stage (PbLuc), transformed with Luciferase, at 10uM). Conditions: tested at 10 uM.
Assay type: functional, HepG2

Structure (SMILES)	INHIBITION
CN1CC(C(=O)NCc2cccnc2OCC(F)(F)F)CC1=O (stereo not given)	44.9%
Cc1cnn(CC2CCCCN2Cc2c(C)noc2C)c1 (stereo not given)	26.09%
CCOCC(O)CN1CCN(C(=O)c2ccsc2)CC1 (stereo not given)	43.4%
CN(C)C(=O)N1CCC2(CCCN(CCOc3ccccc3)C2)C1 (stereo not given)	-44.2%
CC(C)CC(=O)N1CCCC1c1cc(CO)[nH]n1 (stereo not given)	-0.7%
CC(CNC1CCN(Cc2ccncc2)CC1)c1ccc(F)cc1F (stereo not given)	-0.275%
c1cncc(N2CC[C@@H]3CN(CC4CC4)C[C@@H]3C2)c1	57.4%
CCOCCCOC(=O)c1ccc2c(c1)[nH]c(=O)n2C	-5.47%
CCc1nnsc1C(=O)NCc1nnc2n1CCC2	60%
CCc1nccn1CCC(=O)N1CCCC1c1cncc(NC)n1 (stereo not given)	2.365%
Cc1ccccc1-c1cncc(C2CCN(CC(=O)N(C)C)CC2)n1	-0.371%
CNC(=O)[C@@H](C)NC(=O)c1cc(-c2ccc(F)cc2)c(C)s1	12.4%
Cc1nc(CN2CCCC(c3cnccn3)C2)cs1 (stereo not given)	17.8%
N#Cc1ccc(CN2CCCC2Cn2cccn2)cc1 (stereo not given)	9.14%
CC(=O)NC(C)c1ccc(OCC2CC2)c(F)c1 (stereo not given)	26.8%
Cc1ccc(-c2nnc([C@H]3CCN(C4CCC4)C3)o2)cc1	4.07%
CC(=O)N1CCN(c2cnnc(N3CCCC3)c2)CC1	31.9%
CCN1CC(CN(C)c2cc(C)nc(N)n2)Oc2ccccc21 (stereo not given)	82.4%
CCCc1nc(N2CCCC(CCOC)C2)c2cnn(C)c2n1 (stereo not given)	40.6%
COc1cccc(C(=O)N(C)C(C)c2c(C)n[nH]c2C)c1OC (stereo not given)	12.6%
CC(C)c1nc(C2CCCN(C(=O)c3ccc(N(C)C)nn3)C2)no1 (stereo not given)	30.3%
CC(C)C1CN(C(=O)c2ccncc2)CCS1 (stereo not given)	19.6%
CCc1nccn1-c1cccc(C2CCCN2)n1 (stereo not given)	31.3%
CN(CCO)Cc1cc(Cl)ccc1OCC(O)CN1CCCCCC1 (stereo not given)	-26.8%

Structure (SMILES)	INHIBITION
CCN(Cc1ccc(C)o1)C(=O)C(C)n1ccnc1C(C)C (stereo not given)	13%
Cc1nccn1CC1CCCN1S(=O)(=O)Cc1cccc(C#N)c1 (stereo not given)	45.7%
O=S(=O)(c1ccc(Cl)s1)N1CCN(Cc2nc(-c3ccco3)cs2)CC1	86.6%
Cc1nc(N2CCCC(N3CCCC3)C2)c2cnn(C)c2n1 (stereo not given)	55.1%
C1CN(CC2CC2)C(COCC2CC2)c2nnn(CC3CC3)c21 (stereo not given)	15.6%
CC1c2ncc(COc3cccnc3)n2CCN1C(=O)C1=CCCC1 (stereo not given)	-7.11%
CCC(C)(C)NC(=O)CN1C=Nc2ccccc2S1(=O)=O	19.6%
CCN(C)[C@H]1CN(C(=O)c2cccc(N3CCS(=O)(=O)CC3)c2)C[C@@H]1O	8.74%
Cc1ccc(N2CCCC(NCc3cc(C)on3)C2)nn1 (stereo not given)	27.4%
CCC(C)NC(=O)Nc1cccc(OC)c1 (stereo not given)	-32%
COc1nc(C)c(C(=O)N2CCC(C(O)Cc3ccccc3)CC2)s1 (stereo not given)	18.5%
CN1CCCC(CCC(=O)N2CCc3c(nc(CC4CC4)[nH]c3=O)C2)C1 (stereo not given)	49.3%
CC(C)(C)n1ncc2c1NC(=O)CC2c1cccc(O)c1 (stereo not given)	-5.22%
COCC(=O)N1CC(c2csc(NC(C)=O)n2)C1	2.71%
Cc1cc(=O)n2ncnc2n1CC(O)c1ccccc1Cl (stereo not given)	2.37%
CC(=O)c1cnc(NCC2OCCc3ccccc32)nc1C (stereo not given)	74.9%
COCC1CN(C(C)=O)CCN(c2cc(C)ncn2)C1 (stereo not given)	24.4%
CCN(C)S(=O)(=O)NCC1CCCN(Cc2ccccc2F)C1 (stereo not given)	1.74%
C[C@H]1CN2C[C@H](O)CC2CN1Cc1ccc2nccnc2c1 (stereo not given in full)	17.4%
COc1cccc(S(=O)(=O)NC2CNC(=O)C2)c1 (stereo not given)	-12.2%
COCc1cc(NCCCSc2nnc(C)s2)ncn1	58.8%
Cc1[nH]ccc1C(=O)N1C[C@@H]2CC[C@H]1CN(S(=O)(=O)N(C)C)C2	21.5%
CCN(CC1CCOC1)C(=O)Nc1ccc(N2CCCCC2)nc1 (stereo not given)	-8.83%
O=C(Cc1cccs1)N1CCCC(CNS(=O)(=O)Cc2ccccc2)C1 (stereo not given)	73.6%

Structure (SMILES)	INHIBITION
CCOCC1CN(Cc2ccc(F)cc2)Cc2nn(CC3CC3)cc21 (stereo not given)	5.96%
COc1ccccc1CCN1CCCC(CN(C)Cc2cc(C)n[nH]2)C1 (stereo not given)	36.8%
Cc1noc2ncc(C(=O)N3CCCC3c3ccsc3)cc12 (stereo not given)	-7.35%
Clc1cccc(-c2nc(CNC3CCc4ncnn4C3)co2)c1 (stereo not given)	49.8%
COCCN1C[C@@H]2CCCO[C@@H]2[C@H](NC(=O)c2cnccn2)C1	-17%
O=C(Nc1ccc(I)cc1C(=O)NCCN1CCOCC1)c1ccco1	52.2%
COc1ccccc1CCN[C@@H]1c2ccccc2C2(CCNCC2)[C@H]1O	88%
NCc1ccc(OC(F)F)cc1OC(F)F	74%
O=C(CCn1ccnc1)N1CC[C@H](Oc2cccc(F)c2)[C@@H](O)CC1	7.3%
CCc1nc(C)c(-c2nccn2CC2CCN(C3CCCC3)CC2)[nH]1	22.5%
CCn1cnnc1C1CCN(C(=O)COc2ccccc2)CC1	53%
Cc1ccoc1C(=O)NC1CCN(Cc2cccc3c2OCCO3)CC1	52.1%
O=c1[nH]nc2nc(N3CCSCC3)ccn12	9.96%
CC(C)(C)n1nc(C(=O)NCC2(C(N)=O)CCOCC2)cc1C1CC1	21.7%
Cc1nc(NCc2ccco2)nc2c1COCC21CCNC1 (stereo not given)	55.5%
Cc1nc(N(C)C)nc(C)c1NC(=O)c1ccco1	-2.74%
Cc1nc(CN2CCC3(CCN(c4cnn(C)c4)C3=O)C2)cs1 (stereo not given)	-17.2%
CNC(=O)C1(Cc2cc(C(C)C)no2)CCN(Cc2ccccn2)C1 (stereo not given)	11.9%
N#Cc1cccc(N2CC3(CCN(C(=O)c4ccnnc4)C3)CC2=O)c1 (stereo not given)	-13.1%
Cc1ccc(C)c(S(=O)(=O)NCCC(=O)NCc2ccoc2)c1	-0.514%
CC1(C)[C@@H]2CC=C(CN3CCCn4nc(CCC(=O)O)cc4C3)[C@H]1C2	59.1%
Cc1nc[nH]c1CN1C[C@H]2CC[C@@H](C1)N(C(=O)CCc1cnn(C)c1)C2	40.1%
